Test results as given in the supplement of paper PMC12636033.
± gives the standard deviation of the averaged measurements. In all, about 33,000 sequences were measured (“E-score (rank enrichment, -0.5 to 0.5)”: median about -0.0075, highest 2% from about 0.23 on). The sample as a whole holds a higher share of the highest values than the screen did.

Each sequence was assayed on WT Max(13-93) synthetic (M65Nle) (assay: PBM 8-mer E-score (E-score (rank enrichment, -0.5 to 0.5)); higher = stronger preferential binding).
Description: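 Protein binding microarray (universal PBM chip covering all 10-mers in fixed probe flanks) with chemically synthesized human Max(13-93) bHLH-LZ analogs (not full-length Max) bearing noncanonical residues (hArg, Tha, Aib, Nle at 65) and aromatic Cys staples. Read-out per 8-mer (and its reverse complement): E-score (rank-based enrichment, -0.5 to 0.5) and Z-score of median probe intensity.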

In order of falling “PBM 8-mer E-score” value:
1. ACCACGTG  0.4956 ± 0.0014
2. AGCACGTG  0.4878 ± 0.00074
3. CCACGCGG  0.433 ± 0.024
4. CCACGAGG  0.365 ± 0.052
5. ACCACGCG  0.361 ± 0.016
6. ACACGCGT  0.325 ± 0.013
7. CCCACGCG  0.31 ± 0.011
8. GGCGGGGA  0.303 ± 0.031
9. GTGATTAA  0.296 ± 0.066
10. ACGTGCCA  0.294 ± 0.025
11. ATATGTGG  0.292 ± 0.015
12. GTGTCATA  0.291 ± 0.0065
13. ACACGCGG  0.281 ± 0.03
14. ATATGTGA  0.278 ± 0.14
15. GTGATTTA  0.27 ± 0.0069
16. ATTACTAC  0.264 ± 0.03
17. ACACGCGC  0.259 ± 0.026
18. GAAAAGGC  0.253 ± 0.15
19. ACGTGCCT  0.252 ± 0.0048
20. AGTCACAT  0.251 ± 0.0014
21. GTATCATA  0.248 ± 0.1
22. GTTTTGTA  0.248 ± 0.031
23. ACGTGCCC  0.247 ± 0.032
24. ACGCGCGT  0.246 ± 0.012
25. AAATGTGG  0.245 ± 0.048
26. AAACATAA  0.244 ± 0.059
27. TAACATAA  0.244 ± 0.0065
28. CTTTTCAC  0.241 ± 0.17
29. ATTTTCTA  0.24 ± 0.019
30. GTGATGTA  0.239 ± 0.0057
31. ATAACTAC  0.239 ± 0.077
32. ATTTTGTA  0.237 ± 0.051
33. GTACATAA  0.236 ± 0.0032
34. AAACATAC  0.233 ± 0.027
35. AAATGTGT  0.224 ± 0.085
36. ACACATAA  0.214 ± 0.066
37. AAACATAG  0.21 ± 0.031
38. ACGTGCCG  0.206 ± 0.029
39. AGAAAGTA  0.204 ± 0.0097
40. ATGATGTA  0.197 ± 0.047
41. CTGATTAA  0.192 ± 0.081
42. ATATCATA  0.184 ± 0.031
43. ATATGTGC  0.181 ± 0.014
44. ATGATTTA  0.178 ± 0.027
45. AATTTCTA  0.172 ± 0.047
46. GCACGCGC  0.171 ± 0.025
47. ATTTACCG  0.17 ± 0.0023
48. ATGTCATA  0.1682 ± 0.0013
49. CAACATAA  0.167 ± 0.0094
50. CACCTGAA  0.166 ± 0.075
51. CTATCATA  0.1619 ± 0.00089
52. GAACATAA  0.16 ± 0.059
53. AATGGCAT  0.16 ± 0.14
54. ACACGCAT  0.159 ± 0.043
55. ACACGCGA  0.157 ± 0.042
56. CCACGCGC  0.152 ± 0.035
57. ATGTGTGG  0.148 ± 0.055
58. AACGTTTA  0.146 ± 0.049
59. ATTTTGTG  0.145 ± 0.021
60. AAACATAT  0.144 ± 0.0056
61. ATAACTAT  0.143 ± 0.042
62. TTACATAA  0.136 ± 0.048
63. AGAAGCAT  0.135 ± 0.018
64. CAATGTGG  0.133 ± 0.072
65. ATTCAACA  0.131 ± 0.1
66. CACCACTA  0.129 ± 0.17
67. CTTTTGTA  0.125 ± 0.051
68. ACGCGCGG  0.118 ± 0.018
69. ACGCGCGA  0.114 ± 0.066
70. CTGTCATA  0.113 ± 0.023
71. CAACATAC  0.112 ± 0.046
72. AAAAAGGC  0.109 ± 0.096
73. GTTTTGCA  0.108 ± 0.019
74. ACCACGCA  0.104 ± 0.042
75. AAGAAATG  0.101 ± 0.04
76. CCCTCCTA  0.0972 ± 0.061
77. AGTCACAC  0.0956 ± 0.0018
78. CTTACTAC  0.08987 ± 0.00056
79. GTTCTCGA  0.0864 ± 0.12
80. ACACGCTG  0.0854 ± 0.074
81. CTGATTTA  0.0789 ± 0.0019
82. AAACGCGT  0.0714 ± 0.1
83. CTTTTCTA  0.0691 ± 0.035
84. CCACGAGA  0.0679 ± 0.15
85. CTACATAA  0.0655 ± 0.2
86. ACCACGCC  0.0629 ± 0.16
87. ATTGCCTC  0.0622 ± 0.064
88. ACGCGCGC  0.0593 ± 0.05
89. CCTTCTCA  0.0588 ± 0.1
90. CCTTCGAA  0.0583 ± 0.015
91. CCACGCGA  0.0546 ± 0.083
92. AGGACGAT  0.0538 ± 0.14
93. ACCACGTA  0.0522 ± 0.0021
94. GGAAGGAA  0.0471 ± 0.045
95. GAGATCAA  0.0454 ± 0.094
96. ACCACGTC  0.0378 ± 0.15
97. CCTATACG  0.0369 ± 0.014
98. GCCCGAGC  0.035 ± 0.06
99. CTGCGCAC  0.0305 ± 0.029
100. ATCCCTCC  0.0287 ± 0.088
101. CTGATGTA  0.0268 ± 0.064
102. CAAATCAC  0.0214 ± 0.064
103. GGCGGGAA  0.0202 ± 0.047
104. CTATGTGA  0.0181 ± 0.018
105. CGTGGCGA  0.015 ± 0.0011
106. CAGAATAG  0.0142 ± 0.048
107. CCTTTCAC  0.0141 ± 0.092
108. AAGCGCGC  0.0137 ± 0.0014
109. GCAACCAA  0.00549 ± 0.078
110. AGGAGCAT  0.00459 ± 0.16
111. CCTGTCGA  0.00438 ± 0.055
112. ACGAAGTG  0.00194 ± 0.018
113. ATGATTAA  0.0011 ± 0.15
114. CCCACGCA  -0.00155 ± 0.1
115. CCCACGCC  -0.00325 ± 0.11
116. ATTACTAG  -0.00575 ± 0.14
117. AACGAAGC  -0.00685 ± 0.13
118. CAGGGTAC  -0.008 ± 0.013
119. GGTTTGTA  -0.0081 ± 0.036
120. CAAAAGGC  -0.00832 ± 0.029
121. CAAAAAGC  -0.0124 ± 0.093
122. AGCACGTA  -0.0146 ± 0.12
123. ACTAGGCA  -0.0155 ± 0.066
124. ATTTTCAC  -0.017 ± 0.0034
125. CAGTGCGA  -0.0198 ± 0.16
126. CGCGGAAA  -0.0276 ± 0.059
127. ATCGCGCA  -0.034 ± 0.026
128. CGCCTTAG  -0.0361 ± 0.042
129. CCGTGCCA  -0.0364 ± 0.14
130. ACTGATGC  -0.0431 ± 0.041
131. GTATGTGA  -0.0439 ± 0.13
132. CGTTGCAA  -0.0452 ± 0.0072
133. CGCTAGTA  -0.0479 ± 0.0027
134. CCACGAGC  -0.0509 ± 0.015
135. AGCCTAGG  -0.0541 ± 0.089
136. ACCCAGAG  -0.0559 ± 0.026
137. CGCGAGAA  -0.0592 ± 0.072
138. GCGTGCCA  -0.0642 ± 0.045
139. CCGCTTCG  -0.0665 ± 0.16
140. ATCTAATG  -0.0696 ± 0.071
141. AGCTCTCA  -0.0708 ± 0.13
142. ACGACCAA  -0.0717 ± 0.22
143. AGCCGTCA  -0.0749 ± 0.036
144. AATCGGAG  -0.0774 ± 0.087
145. GCGTGCCC  -0.0787 ± 0.13
146. TAGGTAAA  -0.0909 ± 0.038
147. CGGAAAGC  -0.0958 ± 0.16
148. CTAACTAC  -0.0993 ± 0.059
149. AAGTGCCT  -0.106 ± 0.055
150. TCGGACCA  -0.114 ± 0.059
151. AGTCACAG  -0.117 ± 0.061
152. AGCACGTC  -0.118 ± 0.093
153. AAGACGGA  -0.127 ± 0.033
154. CTGGTCCA  -0.128 ± 0.094
155. CCGTGCCC  -0.132 ± 0.18
156. AGTCGTTC  -0.143 ± 0.11
157. AAGCTCTG  -0.144 ± 0.028
158. GCACAGGC  -0.146 ± 0.038
159. AGCAAGCC  -0.152 ± 0.033
160. CGCGGGGA  -0.172 ± 0.12
161. CCAGCCCA  -0.176 ± 0.14
162. AGCGATGA  -0.182 ± 0.065
163. CGGTCCAA  -0.19 ± 0.19
164. CCGGCCCA  -0.197 ± 0.085
165. GCCTTGCC  -0.201 ± 0.024
166. CGGACGAG  -0.203 ± 0.017
167. GACCAGCC  -0.205 ± 0.093
168. CTGAGATA  -0.222 ± 0.091
169. ATTCCGGC  -0.2339 ± 0.0017
170. TCCCGGGA  -0.251 ± 0.0053
171. CGATCGTC  -0.278 ± 0.042
172. CGCTGGCC  -0.289 ± 0.025
